Records with an inconclusive call do not appear. Calls of active or inactive are those of the source. Calls come from the whole dose curve; as a rule, active = well fitted curve in the direction sought with a large enough effect; inconclusive = small, poorly fitted or top-dose-only effect, or another doubt; inactive = no such curve, though single readings can be large; an effect the other way counts as inactive or inconclusive. *1 amine or outer side, *2 acyl side, *3 side chain or, on linkers, in order; H or OH if unused. Where a SMILES comes first, the peptide text is derived from it. Bridges are numbered along the chain shown (N, C = ends). [ ]: non-standard residue; d: D form. The star is where a group is joined. ξ: configuration not given here. ξhTyr(3S-OH,4S-OH,3'-OSO3H) = NC(C(=O)O)[C@H](O)[C@@H](O)c1ccc(O)c(OS(=O)(=O)O)c1; Orn(4R-OH,5R-OH) = O=C([C@H](C[C@@H](O)[C@@H](O)N[*:3])N[*:1])[*:2]; X2 = CCCCCOc1ccc(-c2cc(-c3ccc(C(=O)*)cc3)no2)cc1; X3 = C[C@H]1CN([*:1])C(C(=O)[*:2])[C@H]1O; ξGln(3R-OH) = NC(=O)C[C@@H](O)C(N)C(=O)O; ξPro(4R-OH) = O=C(O)C1C[C@@H](O)CN1; ξThr(3R) = C[C@@H](O)C(N)C(=O)O
How the values were obtained:
[1] = Confirmatory screen GU Rhodamine qHTS for Zika virus inhibitors qHTS (AID 1347157); note: nearly all actives have a fitted effect of over 70% in size; note: potency is the fitted concentration of half-maximal effect
Summary of the method: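 Unlinked NS2B/NS3, 25 nM; Rhod110 peptide, 1.5 microM; compounds, up to 114 microM. Reaction run 15 min at RT in 10 mM Tris-HCl pH 8.0, 0.01% Tween 20; kinetic fluorescence change fitted with a 4-parameter Hill model.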

[2] = ZIKV-mCherry secondary qHTS for Zika virus inhibitors (AID 1347158); note: potency is the fitted concentration of half-maximal effect
Summary of the method: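 This orthogonal imaging screen measured ZIKV-mCherry infection of Vero cells exposed to compound, MOI 1, 48-72 h. Percent infection came from segmented nuclei scored mCherry-positive above 3 SD of negative controls.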

[3] = system: Zika virus NS2B-NS3 protease (unlinked complex); experiment: Primary screen GU Rhodamine qHTS for Zika virus inhibitors: Unlinked NS2B-NS3 protease assay (AID 1347159); note: nearly all actives have a fitted effect of over 60% in size; note: potency is the fitted concentration of half-maximal effect
Summary of the method: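 Percent inhibition came from the 15-min rise in Rhodamine110 fluorescence (1.5 microM substrate, ~15% conversion), normalized to no-inhibitor and no-enzyme wells and Hill-fitted. Unlinked protease, 25 nM, pH 8.0 Tris buffer; compounds up to 114 microM, 15-min preincubation.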

[4] = system: Zika virus NS2B-NS3 protease (linked construct); experiment: Primary screen NINDS Rhodamine qHTS for Zika virus inhibitors (AID 1347160); note: nearly all actives have a fitted effect of over 55% in size; note: potency is the fitted concentration of half-maximal effect
Summary of the method: (§1)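 Rhodamine110-peptide cleavage (1.5 µM substrate) by 25 nM linked NS2B-NS3 enzyme at pH 8.0 (Tris, Tween 20), after 15 min RT preincubation with compounds; 15-min fluorescence change normalized to controls and Hill-fitted.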

[5] = Confirmatory screen NINDS Rhodamine qHTS for Zika virus inhibitors (AID 1347161); note: nearly all actives have a fitted effect of over 60% in size; note: potency is the fitted concentration of half-maximal effect
Summary of the method: as §1

[6] = system: Zika virus NS2B-NS3 protease (linked); experiment: 384 well plate NINDS AMC confirmatory qHTS for Zika virus inhibitors (AID 1347163); note: nearly all actives have a fitted effect of over 50% in size; note: potency is the fitted concentration of half-maximal effect
Summary of the method: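 Enzyme (5, 30 or 60 nM final) first met test compounds for ~15 min. The AMC-tagged peptide Ac-VKTGKR-AMC followed at 30 microM. Fluorescence was then recorded at 25 min and scaled against no-enzyme and no-inhibitor wells.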

[7] = system: Zika virus NS2B-NS3 protease (linked construct); experiment: 384 well plate NINDS Rhodamine confirmatory qHTS for Zika virus inhibitors (AID 1347164);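 note: fluorescence from protease cleavage of Ac-LKRR-rhodamine 110 substrate; nearly all actives have a fitted effect of over 65% in size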; note: potency is the fitted concentration of half-maximal effect
Summary of the method: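 Linked protease at a final 5 nM, 30 nM or 60 nM was preincubated ~15 min with compounds, then given 10 microM Ac-LKRR-Rhodamine 110. Fluorescence (ex 485/em 538 nm) after 25 min in the dark at room temperature.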

[8] = Vero cells viability qHTS for Zika virus inhibitors (AID 1347167)
Summary of the method: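 To flag cytotoxic protease inhibitors, viability is measured by ATP-dependent luminescence (CellTiter Glo) after cells attached overnight receive compound for 24 to 48 hours in DMEM with 4% FBS.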

[9] = system: Zika virus NS2B-NS3 protease (unlinked complex); experiment: Confirmatory screen GU AMC qHTS for Zika virus inhibitors (AID 1347153);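 note: enzyme at 25 nM with substrate at 10 µM below its Km of 18.3 µM; potency is the fitted concentration of half-maximal effect; nearly all actives have a fitted effect of over 70% in size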
Summary of the method: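 Compounds were preincubated 15 min at room temperature with 25 nM noncovalent NS2B-NS3 protease at pH 8.0; AMC substrate added at 10 microM and 15-min fluorescence gain (340/450 nm) converted to percent inhibition, fitted 4-parameter.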

[10] = system: Zika virus NS2B-NS3 protease; experiment: Primary screen GU AMC qHTS for Zika virus inhibitors (AID 1347154); note: nearly all actives have a fitted effect of over 70% in size
Summary of the method: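 Unlinked Zika NS2B hydrophilic domain/NS3 protease domain noncovalent complex (25 nM final) in 10 mM Tris-HCl pH 8.0, 0.01% Tween 20, with AMC peptide substrate. Fluorescence (ex 340, em 450 nm) change over 15 min, room temperature; percent inhibition fitted to 4-parameter Hill equation.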

Measured: Potency

Cc1cc(C)c2nc(-c3ccccn3)cc(C(=O)Nc3ccc(S(=O)(=O)Nc4onc(C)c4C)cc3)c2c1
active: [1] 2.78 µM | [3] 2 µM | [4] 2.24 µM | [5] 3.12 µM | [6] 5.01 µM | [7] 3.98 µM
inactive: [2] | [8]

COc1cc(/C=C/c2ccccc2)c(C(=O)O)c(O)c1CC=C(C)C
active: [9] 34.3 µM | [1] 3.06 µM | [3] 4.47 µM | [4] 10 µM | [5] 4.85 µM
inactive: [8]

Cc1ccc([C@@H]2CC=C(C(=O)O)[C@H](c3ccc(C(C)(C)C)cc3)N2S(=O)(=O)c2ccc(C)cc2)cc1
inactive: [8]
active: [9] 19.7 µM | [1] 3.12 µM | [3] 2.51 µM | [4] 2.24 µM | [5] 2.78 µM | [6] 3.55 µM | [7] 4.47 µM

CC1(C)CC=C(c2cnc3ccccc3c2)c2cc(C(=O)Nc3ccc(C(=O)O)cc3)ccc21
inactive: [7] | [8]
active: [9] 15.6 µM | [1] 2.78 µM | [3] 1.78 µM | [4] 3.16 µM | [5] 1.97 µM

C=CC1(C)C=C2CC[C@H]3[C@@](C)(C(=O)O)CCC[C@]3(C)C2CC1 (stereo partly specified)
active: [1] 15.3 µM | [3] 7.94 µM | [4] 3.55 µM | [5] 9.67 µM | [6] 70.8 µM | [7] 20 µM
inactive: [8]

CCCCCOc1ccc(-c2cc(-c3ccc(C(=O)N[C@H]4C[C@@H](O)[C@@H](O)NC(=O)C5[C@@H](O)[C@@H](C)CN5C(=O)C([C@H](O)CC(N)=O)NC(=O)C([C@H](O)[C@@H](O)c5ccc(O)c(OS(=O)(=O)O)c5)NC(=O)C5C[C@@H](O)CN5C(=O)C([C@@H](C)O)NC4=O)cc3)no2)cc1 (stereo partly drawn) (X2-[Orn(4R-OH,5R-OH)][ξThr(3R)][ξPro(4R-OH)][ξhTyr(3S-OH,4S-OH,3'-OSO3H)][ξGln(3R-OH)][X3]; lactam 1-C)
inactive: [8]
active: [9] 21.5 µM | [1] 4.82 µM | [4] 4.47 µM | [5] 4.29 µM

Cn1cc(-c2c[nH]c3ncnc(N4CCOCC4)c23)cn1
inactive: [1] | [3] | [5]

C/C(=C\CCC(C)CCO)C(=O)OC[C@H]1O[C@@H](O[C@@H]2OC=C(C(=O)O)[C@H]3CC[C@](C)(O)[C@@H]23)C(O)[C@@H](O)C1O (stereo partly specified)
inactive: [8]
active: [1] 4.29 µM | [3] 7.94 µM | [4] 5.62 µM | [5] 2.15 µM

COc1cc(Nc2nc3ccccc3nc2NS(=O)(=O)c2cccc(NC(=O)c3ccc(C)c(OC)c3)c2)cc(OC)c1
active: [1] 1.39 µM | [3] 3.55 µM | [4] 7.94 µM | [5] 1.97 µM
inactive: [6] | [7] | [8]

O=C(O)C1(c2ccc(-c3ccc(Cl)c(Cl)c3)c(F)c2)CC1
active: [9] 44.1 µM | [1] 11.1 µM | [3] 7.94 µM | [4] 8.91 µM | [5] 6.98 µM | [6] 14.1 µM
inactive: [8]

COc1cc2c(c(O)c1OC/C=C(\C)CC/C=C(/C)CCC=C(C)C)CN(C(CCC(=O)O)C(=O)O)C2=O (stereo unspecified)
inactive: [7] | [8]
active: [9] 34.1 µM | [1] 3.41 µM | [2] 6.31 µM | [3] 2 µM | [4] 7.94 µM | [5] 2.71 µM | [6] 8.91 µM

O=S(=O)(O)c1ccc(Nc2ncnc3c2ncn3[C@@H]2O[C@H](CO)[C@@H](O)[C@H]2O)cc1
inactive: [10] | [3] | [4]

COc1cc(C)c(C(=O)OC2C(C)OC(OC3CCC(C)C4C3C=C(C)C3/C(C)=C\CC/C(C)=C/C5(C)C=C(C(=O)O)C(C)CC56OC(=O)/C(=C(\O)C34C)C6=O)C(O)C2O)c(OC)c1 (stereo unspecified)
active: [9] 9.37 µM | [1] 2.64 µM | [3] 1.26 µM | [4] 2.47 µM | [5] 1.32 µM
inactive: [8]

Reference: PubChem BioAssay (NCATS)
